The record followed here is PubChem BioAssay (EPA / NIEHS).

More than one record can exist for a structure, and the calls need not agree. Calls of active or inactive are those of the source. The calls were made as follows: active = hit-call score of the fitted dose curve at least 0.9, where 1 is the maximum; inactive = score below 0.9.

Read-out in one assay: KRT18 (gene 3875)
The assay can be described thus: BSK_BE3C_Keratin818: BioMAP Diversity Plus: BE3C Assay for Keratin 818 Biomarker Activity (AID 2284282). The conditions noted are these: primary human bronchial epithelial cells. The gist of the method: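 BE3C: human bronchial epithelial primary cells, 24 h exposure, Keratin 8/18 ELISA; DMSO = negative control/baseline; cytotoxicity by parallel SRB stain (0.1% SRB after 10% TCA fixation, 560 nm).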

Read-out in assay [1]: Matrix Metallopeptidase 9 (MMP9), MMP9 (gene 4318)
Kind of assay: BSK_BE3C_MMP9: BioMAP Diversity Plus: BE3C Assay for Matrix Metallopeptidase 9 (MMP9) Biomarker Activity (AID 2284283). The note with it: primary human bronchial epithelial cells. Put shortly:
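BE3C, human bronchial epithelial primary cells; 24 h post-dose; MMP-9 by ELISA; positive fit vs DMSO; SRB (0.1%, TCA-fixed, 560 nm) parallel cytotox.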

Read-out in assay [2]: Plasminogen activator inhibitor-1 (PAI1), SERPINE1 (gene 5054)
Kind of assay: BSK_CASM3C_PAI1: BioMAP Diversity Plus: CASM3C Assay for Plasminogen activator inhibitor-1 (PAI1) Biomarker Activity (AID 2284284).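 Also: PAI-1 protein level measured by ELISA 24 h after dosing.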 The conditions noted are these: primary human coronary artery smooth muscle cells.

Read-out in assay [3]: Monocyte Chemoattractant Protein-1 (MCP1), CCL2 (gene 6347)
The assay can be described thus: BSK_hDFCGF_MCP1: BioMAP Diversity Plus: hDFCGF Assay for Monocyte Chemoattractant Protein-1 (MCP1) Biomarker Activity (AID 2284285). The note with it: primary human foreskin fibroblasts. Put shortly:
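Human foreskin fibroblasts (hDFCGF system) were exposed to compound and secreted MCP-1 was measured by ELISA after 24 hours. Activity was fitted relative to DMSO. Cytotoxicity was checked by SRB total-protein staining in parallel cultures.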

Read-out in assay [4]: Intercellular Adhesion Molecule 1 (ICAM1), ICAM1 (gene 3383)
Kind of assay: BSK_hDFCGF_ICAM1: BioMAP Diversity Plus: hDFCGF Assay for Intercellular Adhesion Molecule 1 (ICAM1) Biomarker Activity (AID 2284287). The note with it: primary human foreskin fibroblasts. The gist of the method: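 Primary human foreskin fibroblasts (hDFCGF system) dosed with chemical; ICAM-1 quantified by ELISA at 24 h relative to DMSO. Parallel SRB total-protein staining to assess overt cytotoxicity.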

Read-out in assay [5]: TIMP metallopeptidase inhibitor 2 (TIMP2), TIMP2 (gene 7077)
Kind of assay: BSK_hDFCGF_TIMP2: BioMAP Diversity Plus: hDFCGF Assay for TIMP metallopeptidase inhibitor 2 (TIMP2) Biomarker Activity (AID 2284289). The note with it: primary human foreskin fibroblasts. The gist of the method: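 Primary human foreskin fibroblasts in the hDFCGF system, dosed for 24 h; TIMP-2 level measured by ELISA, fitted in the positive direction against DMSO; cytotoxicity checked in parallel by sulforhodamine B total protein staining.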

Assay [6] can be described thus: IUF_NPC2c_oligodendrocyte_migration_120hr: Leibniz Research Institute for Environmental Medicine (IUF) 120-hour Neural Progenitor Cell Migration Assay for Oligodendrocyte Migration (NPC2c) (AID 2284297). Put shortly: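 Read-out is the mean distance of O4-positive oligodendrocytes from the sphere core edge at 120 h, normalized to radial glia migration and fitted in the gain direction against DMSO. Spheres of primary human neural progenitors differentiated on laminin under continuous compound exposure.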

A short description of assay [7]: IUF_NPC2a_radial_glia_migration_120hr: Leibniz Research Institute for Environmental Medicine (IUF) 120-hour Neural Progenitor Cell Migration Assay for Radial Glia Migration (NPC2a) (AID 2284298). Put shortly: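 Readout: distance in um from sphere core edge to migration-area edge, derived from Hoechst nuclei density with a threshold-defined polynomial boundary. Spheres: hNPC, GW 16-19, 0.3 mm, on PDL/laminin; exposure 5 days; DMSO is baseline.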

Assay [8] is described as follows: IUF_NPC2a_radial_glia_migration_72hr: Leibniz Research Institute for Environmental Medicine (IUF) 72-hour Neural Progenitor Cell Migration Assay for Radial Glia Migration (NPC2a) (AID 2284299). How it is done:
IUF_NPC2-5 is a cell-based, multiplexed assay that uses hNPC, a human primary neural progenitor cells, with measurements taken at 72 or 120 hours after chemical dosing in a 96-well plate. Human neural progenitor cells (hNPC) are generated from human fetal brain cortex at gestational week (GW) 16-19. In the neural progenitor cell migration and differentiation assay (NPC2-5), hNPCs grown as spheres are plated on an extracellular matrix and migrate and differentiate out of the sphere core. The processes radial glia migration, neuronal and oligodendrocyte migration as well as neuronal differentiation, neuronal morphology and oligodendrocyte differentiation are studied using automated phase contrast imaging and automated fluorescence imaging in combination with high content image analysis. In parallel, the cell viability is assessed using an alamar blue viability assay and the cytotoxicity using a lactate dehydrogenase dependent membrane integrity assay.IUF_NPC2a_radial glia_migration_72hr is one of 12 assay components measured from the IUF_NPC2-5 assay. The migration distance of radial glia at 72 hr is assessed in um from the edge of the sphere core to the edge of the migration area based on brightfield images of each well. […] Images are exported and the migration distance is measured manually in four directions using ImageJ. […]

The nature of assay [9]: IUF_NPC2b_neuronal_migration_120hr: Leibniz Research Institute for Environmental Medicine (IUF) 120-hour Neural Progenitor Cell Migration Assay for Neuron Migration (NPC2b) (AID 2284300). Put shortly: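 Read-out is mean distance from sphere edge to each TUBB3-positive neuron at 120 h, expressed relative to radial glia migration distance and to DMSO baseline. Single 0.3 mm human NPC spheres differentiated on laminin under continuous compound exposure.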

Regarding `NCCNCCN`, the result (with KRT18 (gene 3875); in assay [1]; in [2]; in assay [3]; in assay [4]; in assay [5]) was inactive.

The term AC50 denotes the midpoint of the concentration-response curve, whichever way the signal moves. As to `CC[Si](OC(C)=O)(OC(C)=O)OC(C)=O`, the result (with KRT18 (gene 3875); in assay [1]; in assay [2]; in assay [3]; in assay [4]; in [5]) was inactive. In assay [1], the AC50 was 6.87 µM (active).

Take `C=CCOC(=O)CCC1CCCCC1`: the result (with KRT18 (gene 3875); in assay [1]; in [2]; in assay [3]; in assay [4]; in [5]) was inactive.

For the molecule `Cc1cc(C2(c3cc(C)c(O)cc3C)OS(=O)(=O)c3ccccc32)c(C)cc1O`, the result (with KRT18 (gene 3875); in [1]; in assay [2]; in assay [3]; in [4]; in [5]) was inactive.

On to `OC1OC[C@@H](O)[C@H](O)[C@H]1O` (stereo partly specified), for which the result (with KRT18 (gene 3875); in assay [1]; in [2]; in [3]; in assay [4]; in assay [5]) was inactive.

With `CC(=O)[C@H]1CC[C@H]2[C@@H]3CC=C4C[C@@H](O)CC[C@]4(C)[C@H]3CC[C@]12C`, the outcome (with KRT18 (gene 3875); in assay [1]; in assay [2]; in assay [3]; in [4]; in assay [5]) was inactive.

Regarding `C[C@H]1C[C@@H]2[C@H]([C@@H](O)C[C@@]3(C)[C@H]2CC[C@]3(O)C(=O)CO)[C@@]2(C)C=CC(=O)C=C12`, the result (in the assay with KRT18 (gene 3875); in [1]; in [2]; in assay [3]; in [4]; in assay [5]) was inactive.

`CC(=O)OCCC(C)CC(C)(C)C` (stereo unspecified): the result (with KRT18 (gene 3875); in assay [1]; in assay [2]; in assay [3]; in assay [4]; in assay [5]) was inactive.

As for `COc1cc(C=O)ccc1OC(=O)C(C)C`, the result (with KRT18 (gene 3875); in [1]; in assay [2]; in assay [3]; in assay [4]; in assay [5]) was inactive.

In the case of `CCC(=O)OCc1ccccc1`, the result (with KRT18 (gene 3875); in assay [1]; in assay [2]; in [3]; in [4]; in [5]) was inactive.

As to `OC[C@H]1O[C@H](O[C@]2(CCl)O[C@H](CCl)[C@@H](O)[C@@H]2O)[C@H](O)[C@@H](O)[C@H]1Cl`, the result (in the assay with KRT18 (gene 3875); in assay [1]; in assay [2]; in assay [3]; in [4]; in assay [5]) was inactive.

Regarding `N#Cc1ccc(CC(=NNC(=O)Nc2ccc(OC(F)(F)F)cc2)c2cccc(C(F)(F)F)c2)cc1`, the molecule was classed as inactive in assay [6], in assay [7], in [8] and in assay [9].

On to `CN(C)C(=N)N=C(N)N`, for which the molecule was classed as inactive in [6], in assay [7], in assay [8] and in assay [9].

With `Nc1cc([N+](=O)[O-])ccc1O`, the outcome (in the assay with KRT18 (gene 3875); in assay [1]; in assay [2]; in assay [3]; in assay [4]; in assay [5]) was inactive.
